Test results: PubChem BioAssay AID1159580 (chemical genetic matrix, 2015)
Where “and” joins values, the source holds several entries; their conditions need not be identical. Identical values can stand only once. The campaign covered roughly 5,500 compounds. About 2,000 (36%) were called active. Another 18% or so got no clear call; they are omitted. No stated cut-off is given here; in the data, active means normalized growth mostly below about 0.91 (no sharp cut-off); inconclusive means no clear call, values can overlap the other calls; inactive means mostly above about 0.92. This is one part of the list.

Test: chemical genetic growth profiling, strain panel (AID 1159580);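 further: tested at 20 µM; growth read once vehicle control cultures reached saturation at 30 °C; 1 = growth at the plate median or of vehicle wells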
Settings: S. cerevisiae deletion strains, growth OD

Measured: normalized growth

CCCC(CCC)C(=O)O
inactive: locus YAL013W, strain DEP1, stronger effect = lower value 0.993 and 0.977 | locus YAL021C, strain ccr4, stronger effect = lower value 1 | locus YAL026C, strain drs2, stronger effect = lower value 1 | locus YAL030W, strain snc1, stronger effect = lower value 1.01 | locus YAL040C, strain CLN3, stronger effect = lower value 0.959 | locus YBL061C, strain skt5, stronger effect = lower value 1 | locus YBR009C, strain hhf1, stronger effect = lower value 1 | locus YBR021W, strain FUR4, stronger effect = lower value 0.953 | locus YBR023C, strain chs3, stronger effect = lower value 1.01 | locus YBR171W, strain sec66, stronger effect = lower value 1.01 | locus YBR229C, strain ROT2, stronger effect = lower value 0.992 | locus YBR231C, strain swc5, stronger effect = lower value 1.01 | locus YBR279W, strain paf1, stronger effect = lower value 1.02 | locus YCL011C, strain gbp2, stronger effect = lower value 1.01 | locus YCL016C, strain dcc1, stronger effect = lower value 1.01 | locus YCL029C, strain bik1, stronger effect = lower value 0.954 | locus YCL061C, strain MRC1 (second series), stronger effect = lower value 0.985 | locus YCL061C, strain MRC1, stronger effect = lower value 1 | locus YCL069W, strain vba3, stronger effect = lower value 1.02 | locus YCR088W, strain abp1, stronger effect = lower value 1.01 | locus YDL005C, strain med2, stronger effect = lower value 1.01 | locus YDL035C, strain GPR1, stronger effect = lower value 1 | locus YDL040C, strain nat1, stronger effect = lower value 1.01 | locus YDL074C, strain BRE1, stronger effect = lower value 1 | locus YDL101C, strain DUN1, stronger effect = lower value 1.01 | locus YDL185W, strain tfp1, stronger effect = lower value 0.964 | locus YDL192W, strain arf1, stronger effect = lower value 0.97 | locus YDR001C, strain nth1, stronger effect = lower value 1.01 | locus YDR069C, strain doa4, stronger effect = lower value 1.01 | locus YDR101C, strain arx1, stronger effect = lower value 0.963 | locus YDR137W, strain rgp1, stronger effect = lower value 0.985 | locus YDR150W, strain NUM1, stronger effect = lower value 0.981 | locus YDR159W, strain sac3, stronger effect = lower value 1.01 | locus YDR162C, strain NBP2, stronger effect = lower value 1 | locus YDR195W, strain ref2 1.02 | locus YDR297W, strain sur2, stronger effect = lower value 1 | locus YDR318W, strain mcm21, stronger effect = lower value 0.97 | locus YDR334W, strain swr1, stronger effect = lower value 1.02 | locus YDR335W, strain msn5, stronger effect = lower value 1.01 | locus YDR363W, strain ESC2, stronger effect = lower value 0.994 | locus YDR388W, stronger effect = lower value 0.967 | locus YDR392W, strain spt3, stronger effect = lower value 0.95 | locus YDR502C, strain sam2, stronger effect = lower value 0.965 | locus YEL003W, strain gim4, stronger effect = lower value 1.01 | locus YEL037C, strain rad23, stronger effect = lower value 1.01 | locus YEL061C, strain CIN8 (second series), stronger effect = lower value 1.01 | locus YEL061C, strain CIN8, stronger effect = lower value 0.994 | locus YER002W, strain NOP16, stronger effect = lower value 0.979 | locus YER015W, strain faa2, stronger effect = lower value 1.02 | locus YER016W, strain bim1, stronger effect = lower value 1 | locus YER110C, stronger effect = lower value 0.985 | locus YER111C, strain swi4, stronger effect = lower value 1.02 | locus YER155C, strain BEM2 (second series), stronger effect = lower value 0.996 | locus YER155C, strain BEM2, stronger effect = lower value 0.975 | locus YER167W, strain BCK2, stronger effect = lower value 0.986 | locus YFR010W, strain ubp6, stronger effect = lower value 1.02 | locus YGL078C, strain dbp3, stronger effect = lower value 0.963 | locus YGL086W, strain mad1, stronger effect = lower value 0.964 | locus YGL167C, strain pmr1, stronger effect = lower value 1.01 | locus YGL173C, strain kem1, stronger effect = lower value 1.01 | locus YGL227W, strain vid30, stronger effect = lower value 1.01 | locus YGL240W, strain doc1, stronger effect = lower value 1.01 | locus YGL248W, strain PDE1, stronger effect = lower value 0.998 | locus YGL253W, strain hxk2, stronger effect = lower value 1.01 | locus YGR078C, strain PAC10, stronger effect = lower value 0.989 | locus YGR135W, strain pre9, stronger effect = lower value 1 | locus YGR252W, strain gcn5, stronger effect = lower value 0.967 | locus YHR013C, strain ard1, stronger effect = lower value 1.03 | locus YHR027C, strain rpn1, stronger effect = lower value 1.03 | locus YHR030C, strain SLT2, stronger effect = lower value 0.987 and 0.951 | locus YHR079C, strain IRE1 (second series), stronger effect = lower value 0.966 | locus YHR079C, strain IRE1, stronger effect = lower value 0.951 | locus YHR094C, strain hxt1, stronger effect = lower value 0.97 | locus YHR129C, strain ARP1, stronger effect = lower value 0.994 | locus YHR142W, strain chs7, stronger effect = lower value 1.03 | locus YHR200W, strain rpn10, stronger effect = lower value 0.971 | locus YIL066C, strain RNR3, stronger effect = lower value 0.992 | locus YIL073C, strain SPO22, stronger effect = lower value 1.03 | locus YIR030C, strain dcg1, stronger effect = lower value 0.966 | locus YJL092W, strain hpr5, stronger effect = lower value 1.01 | locus YJL095W, strain BCK1 (second series), stronger effect = lower value 1.01 | locus YJL095W, strain BCK1, stronger effect = lower value 0.993 and 0.94 | locus YJL115W, strain asf1, stronger effect = lower value 1.02 | locus YJL129C, strain trk1, stronger effect = lower value 1.01 | locus YJL134W, strain LCB3, stronger effect = lower value 0.993 | locus YJL154C, strain vps35, stronger effect = lower value 1.01 | locus YJL164C, strain tpk1, stronger effect = lower value 1 | locus YJL166W, strain qcr8, stronger effect = lower value 1.01 | locus YJL168C, strain set2, stronger effect = lower value 0.986 | locus YJL187C, strain SWE1 (second series), stronger effect = lower value 0.992 | locus YJL187C, strain SWE1, stronger effect = lower value 1.01 | locus YJR043C, strain POL32, stronger effect = lower value 1.01 | locus YJR066W, strain TOR1, stronger effect = lower value 0.926 | locus YJR075W, strain HOC1, stronger effect = lower value 0.982 | locus YKL009W, strain mrt4, stronger effect = lower value 0.977 | locus YKL160W, strain elf1, stronger effect = lower value 1 | locus YKR001C, strain vps1, stronger effect = lower value 0.932 | locus YKR026C, strain gcn3, stronger effect = lower value 1.01 | locus YKR091W, strain srl3, stronger effect = lower value 1.01 | locus YLL001W, strain dnm1, stronger effect = lower value 1 | locus YLL026W, stronger effect = lower value 0.993 | locus YLL041C, strain sdh2, stronger effect = lower value 1.01 | locus YLR027C, strain aat2, stronger effect = lower value 1 | locus YLR039C, strain RIC1, stronger effect = lower value 0.97 | locus YLR058C, strain SHM2, stronger effect = lower value 0.999 | locus YLR102C, strain apc9, stronger effect = lower value 0.977 | locus YLR221C, strain rsa3, stronger effect = lower value 0.999 | locus YLR258W, strain gsy2, stronger effect = lower value 1.01 | locus YLR262C, strain YPT6 (second series), stronger effect = lower value 0.99 | locus YLR262C, strain YPT6, stronger effect = lower value 0.945 | locus YLR268W, strain sec22, stronger effect = lower value 0.961 | locus YLR320W, strain mms22, stronger effect = lower value 1.01 | locus YLR330W, strain CHS5, stronger effect = lower value 0.992 | locus YLR342W, strain FKS1 (second series), stronger effect = lower value 1.01 | locus YLR342W, strain FKS1, stronger effect = lower value 1.01 | locus YLR357W, strain rsc2, stronger effect = lower value 1.06 | locus YLR370C, strain arc18, stronger effect = lower value 1.01 | locus YLR371W, strain rom2, stronger effect = lower value 0.975 | locus YLR384C, strain iki3, stronger effect = lower value 1.01 | locus YLR418C, strain cdc73, stronger effect = lower value 0.987 | locus YML016C, strain PPZ1, stronger effect = lower value 0.992 | locus YML032C, strain rad52, stronger effect = lower value 0.98 | locus YML120C, strain ndi1, stronger effect = lower value 1 | locus YML124C, strain tub3, stronger effect = lower value 0.95 | locus YMR058W, strain fet3, stronger effect = lower value 1.01 | locus YMR078C, strain ctf18, stronger effect = lower value 0.967 | locus YMR125W, strain sto1, stronger effect = lower value 1.03 | locus YMR129W, stronger effect = lower value 1.01 | locus YMR205C, strain PFK2, stronger effect = lower value 1.02 | locus YMR223W, strain ubp8, stronger effect = lower value 0.994 | locus YMR231W, strain pep5, stronger effect = lower value 1.02 | locus YMR263W, strain SAP30, stronger effect = lower value 0.999 | locus YMR307W, strain GAS1, stronger effect = lower value 1.04 | locus YNL067W, strain RPL9B, stronger effect = lower value 0.988 | locus YNL071W, strain lat1, stronger effect = lower value 1.01 | locus YNL128W, strain TEP1, stronger effect = lower value 1 | locus YNL175C, strain NOP13, stronger effect = lower value 1 | locus YNL183C, strain NPR1, stronger effect = lower value 0.931 | locus YNL197C, strain WHI3, stronger effect = lower value 0.971 | locus YNL209W, strain ssb2, stronger effect = lower value 1.01 | locus YNL224C, strain SQS1, stronger effect = lower value 0.981 | locus YNL233W, strain BNI4, stronger effect = lower value 0.977 | locus YNL248C, strain rpa49, stronger effect = lower value 1.04 | locus YNL250W, strain rad50, stronger effect = lower value 0.937 | locus YNL271C, strain bni1, stronger effect = lower value 0.942 | locus YNL298W, strain CLA4, stronger effect = lower value 0.969 | locus YNL307C, strain MCK1, stronger effect = lower value 0.945 | locus YNL322C, strain KRE1 (second series), stronger effect = lower value 1 | locus YNL322C, strain KRE1, stronger effect = lower value 0.983 and 0.987 | locus YNR049C, strain mso1, stronger effect = lower value 1.01 | locus YNR052C, strain pop2, stronger effect = lower value 0.985 | locus YOL006C, strain TOP1, stronger effect = lower value 1.05 | locus YOL012C, strain htz1 1.46 | locus YOL147C, strain pex11, stronger effect = lower value 0.961 | locus YOR001W, strain rrp6, stronger effect = lower value 1.01 | locus YOR061W, strain CKA2, stronger effect = lower value 0.998 | locus YOR069W, strain VPS5, stronger effect = lower value 0.985 | locus YOR070C, strain gyp1, stronger effect = lower value 1.01 | locus YOR080W, strain dia2, stronger effect = lower value 1.02 | locus YOR083W, strain WHI5 (second series), stronger effect = lower value 0.985 | locus YOR083W, strain WHI5, stronger effect = lower value 0.998 | locus YOR106W, strain vam3, stronger effect = lower value 1.01 | locus YOR136W, strain idh2, stronger effect = lower value 0.968 | locus YOR144C, strain elg1, stronger effect = lower value 0.965 | locus YOR184W, strain ser1, stronger effect = lower value 0.966 | locus YOR231W, strain MKK1, stronger effect = lower value 0.935 | locus YOR265W, strain rbl2, stronger effect = lower value 1.01 | locus YOR270C, strain vph1, stronger effect = lower value 1.07 | locus YOR290C, strain snf2, stronger effect = lower value 1 | locus YOR316C, strain cot1, stronger effect = lower value 0.977 | locus YPL051W, strain arl3, stronger effect = lower value 0.999 | locus YPL055C, strain LGE1, stronger effect = lower value 1 | locus YPL078C, strain atp4, stronger effect = lower value 1.01 | locus YPL106C, strain sse1, stronger effect = lower value 1.01 | locus YPL240C, strain hsp82, stronger effect = lower value 1.02 | locus YPL256C, strain CLN2, stronger effect = lower value 0.882 | locus YPR119W, strain clb2, stronger effect = lower value 0.976 | locus YPR163C, strain tif3, stronger effect = lower value 0.959 | locus YPR167C, strain met16, stronger effect = lower value 0.973 | strain wtn01, stronger effect = lower value 0.954
active: locus YIL125W, strain kgd1, stronger effect = lower value 0.92 | locus YKL068W, stronger effect = lower value 0.91 | locus YKL085W, strain MDH1 (second series), stronger effect = lower value 0.918 | locus YKL085W, strain MDH1, stronger effect = lower value 0.918 | locus YLR113W, strain HOG1, stronger effect = lower value 0.853 | locus YPR141C, strain kar3, stronger effect = lower value 0.871
